Consider 35 molecules from PubChem BioAssay.

Activity calls are given as the source filed them.

One test in a line: probe aLefty1 binding on compound microarray – biochemical, small-molecule microarray, 635/667 nm fluorescence, primary screen (AID 1153).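 Further: score merges spot fluorescence with signal-to-noise ratio from the scanned slide images.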 The settings on record: higher = more signal.
As to `CN(C)CCCNC(=O)[C@@H]1c2ccccc2C(=O)N(Cc2ccc(OC(F)(F)F)cc2)[C@H]1c1ccc(CO)cc1`, the composite z-score was 0.197. For the molecule `COCCCNC(=O)[C@@]1(Sc2ccc(C)cc2)CC(=O)N(C2Cc3ccccc3C2)[C@@H]1c1ccc(CO)cc1I`, the composite z-score was -0.0366. On to `CCCCC(CC)C(O)C1C=CC2C(=O)N(c3ccccc3)C(=O)C2N1Nc1ccc([N+](=O)[O-])cc1` (stereo not given), for which the composite z-score turned out to be 0.602. Molecule `CC(C)C(=C=CC[C@@H](O)c1ccccc1OCCO)C[C@@H](O)COCc1ccccc1` yielded a composite z-score of -0.103.

In the case of `C[C@H]1C2=C3C(CC[C@H]4C(OCc5ccc(F)cc5C(F)(F)F)OC[C@](C)([C@@H]34)N(C(=O)OC(C)(C)C)C2)C2COC(=O)OCC21` (stereo not given in full), the composite z-score is 0.739. Same read-out and setting: under `CCOC(=CC(=O)OC)CC(O)c1cccc(Cl)c1` (stereo not given) stands -0.494; under `COc1cc(OC)c(C(O)C2C=CC3C(=O)N(c4ccccc4)C(=O)C3N2Nc2ccc(C#N)cc2)cc1Br` (stereo not given), 0.843. As to `CN(C)CCCNC(=O)[C@@H]1c2ccccc2C(=O)N(CC23CC4CC(CC(C4)C2)C3)[C@H]1c1ccc(CO)cc1`, the composite z-score was -0.262. `COc1cc2c(cc1OC)CN(C(=O)[C@H]1[C@@H]3C(=O)O[C@@H](c4ccccc4)[C@@H](c4ccccc4)N3[C@@H](c3ccc(OCCO)cc3)[C@]13C(=O)Nc1ccc(C#CCCO)cc13)CC2` gave a composite z-score of 0.433. On the same count and under the same terms, under `COCCOC(=O)N1C(=O)[C@@]2(c3cc(C#CC4=CCCCC4)ccc31)[C@H](c1ccccc1OCCO)N1[C@H](c3ccccc3)[C@H](c3ccccc3)OC(=O)[C@H]1[C@@H]2C(=O)N1CCc2cc(OC)c(OC)cc2C1` stands -0.715.

A short description of the next test: plasmodial surface anion channel blockers, osmotic lysis – cell-based, P. falciparum Indochina, OD700, 1 h, primary screen (AID 1154). The following applies: P. falciparum Indochina infected RBC osmotic lysis, higher = more signal, called active from +8 up or from −8 down.
`C=CC[C@@]12N=C(c3ccc(OCCCO)cc3)O[C@@H]1c1ccccc1N(CCS(=O)(=O)c1ccccc1)C2=O`: the z-score is 33.3 (active). On the same count and under the same terms, the result for `CN(C)CCCNC(=O)[C@@]1(C)c2ccccc2C(=O)N(Cc2cc(C(F)(F)F)cc(C(F)(F)F)c2)[C@H]1c1ccc(CO)cc1` reads 2.37 (inactive).

Consider `CC(C)NC(=O)[C@@]1(C)c2ccccc2C(=O)N(C(C)C)[C@H]1c1ccc(CO)cc1`, for which the z-score is 1.21 (inactive).

`O=C(N1CCCCC1)[C@@]1(Cc2ccccc2)COC(c2ccc(OCCCO)cc2)=N1`: the z-score is 20.9 (active).

As for `O=C1C[C@@](C(=O)NCC(F)(F)F)(c2ccc([N+](=O)[O-])cc2)[C@@H](c2ccc(CO)cc2)N1C1CCCCC1`, the z-score was 1.18 (inactive). With `O=C1c2ccccc2[C@](Cc2ccccc2I)(C(=O)NCc2ccccc2)[C@H](c2ccc(CO)cc2)N1C1CCCCC1`, the z-score is 2.39 (inactive). In the case of `C=CC[C@@]1(C(=O)N2CCCCC2)N=C(c2ccc(OCCCO)cc2)O[C@@H]1c1ccccc1`, the z-score was 26.1 (active). Take `C=CCOC(=O)[C@@H]1[C@H]2C(=O)O[C@H](c3ccccc3)[C@H](c3ccccc3)N2[C@H](c2ccc(OCCOC(=O)[C@H]3C[C@H]4C(=O)N[C@@H](CCCC[N+](C)(C)C)C(=O)N4[C@H]3c3ccc(O)cc3)cc2)[C@@]12C(=O)Nc1ccc(I)cc12`: the z-score is 2.42 (inactive). Turning to `C[C@H]1ON(c2ccc(C(=O)OC(C)(C)C)cc2)[C@@H](c2ccc(O)cc2)[C@@H]1C(=O)N1C(=O)OC[C@@H]1c1ccccc1`, the z-score is 3.71 (inactive). On to `Cc1c(NC(=O)/C(C#N)=C/C=C/c2ccccc2[N+](=O)[O-])c(=O)n(-c2ccccc2)n1C`, for which the z-score was 2.91 (inactive).

On to `CC(C)(C)OC(=O)CC[C@]1(C(=O)NCCN2CCOCC2)N=C(c2ccc(OCCCO)cc2)O[C@H]1c1ccccc1N=[N+]=[N-]`, for which the z-score is 31.3 (active). The same measure, in the same setting: the result for `CCOC(=O)[C@H]1C/C=C/C[C@H](C(=O)OCC)C(=O)O[C@H]2[C@@H](OC)O[C@H](CO)[C@@H](OC(=O)Nc3ccc(OC)cc3)[C@@H]2OC1=O` reads 0.736 (inactive); that for `O=C1NC(=O)C2C1C=CC(C(O)c1c(F)cccc1Cl)N2Nc1ccccn1` (stereo not given), -0.0298 (inactive). In the case of `COc1ccc([Si](C)(C)[C@@H]2[C@@H](CCO)O[C@]3(C(=O)N(Cc4cccc(N5C(=O)c6ccccc6Oc6ccccc65)c4)c4ccccc43)[C@H]2C)cc1`, the z-score is 2.72 (inactive). For `Cc1ccc(S[C@]2(C(=O)NCc3ccccc3)CC(=O)N(C(C)C)[C@@H]2c2ccc(CO)cc2I)cc1`, the z-score is 5.42 (inactive).

With `CC(C)CCC[C@@H](C)[C@H]1CC[C@@]2(C)C3=C(CC[C@]12C)[C@@]1(C)CC[C@H](OC(=O)c2ccc(Br)cc2)C(C)(C)C1CC3` (stereo not given in full), the z-score is -0.571 (inactive). Consider `NC(=O)N1C(=O)C2C(C1=O)C1C=C(c3ccc(CO)cc3)C2C(C2CC2)N1Cc1sc2ccccc2c1Cl` (stereo not given), for which the z-score is 17.8 (active). As to `C=CCN1C(=O)[C@@]2(O[C@@H](CCn3cc([C@H](O)c4ccccc4)nn3)[C@H]([Si](C)(C)c3ccc(OC)cc3)[C@H]2C)c2ccccc21`, the z-score is 7.57 (inactive).

With `CC1CC/C=C\[C@H]2OC34C=CCN(CCN5CCOCC5)C(=O)[C@H]3N(CCO)C(=O)[C@@H]4C2C(=O)O1` (stereo not given in full), the z-score was 3.04 (inactive).

With `C=CCOC(=O)[C@H]1[C@@H]2C(=O)O[C@@H](c3ccccc3)[C@@H](c3ccccc3)N2[C@@H](c2ccc(OCCOC(=O)[C@H]3C[C@H]4C(=O)N[C@@H](Cc5ccccc5)C(=O)N4[C@H]3c3ccc(O)cc3)cc2)[C@]12C(=O)Nc1ccc(I)cc12`, the z-score was 4.04 (inactive). Still for that read-out and setting: the result for `COc1ccc(C#Cc2ccc3c(c2)[C@]2(C(=O)N3)[C@H](C(=O)N3CCc4cc(OC)c(OC)cc4C3)[C@H]3C(=O)O[C@H](c4ccccc4)[C@H](c4ccccc4)N3[C@@H]2c2ccc(O)cc2)cc1` reads 0.488 (inactive); that for `O=C1O[C@@H](c2ccccc2)[C@@H](c2ccccc2)N2[C@@H](c3ccccc3OCCO)[C@]3(C(=O)Nc4ccccc43)[C@@H](C(=O)NC[C@H](O)c3ccccc3)[C@H]12`, 5.03 (inactive); that for `C[C@]1(C(=O)NC2CC2)c2ccccc2C(=O)N(Cc2ccc(OC(F)(F)F)cc2)[C@H]1c1ccc(CO)cc1`, 3.33 (inactive). Turning to `NC(=O)NCC#Cc1ccc2c(c1)[C@]1(C(=O)N2)[C@H](C(=O)Nc2nc3ccccc3s2)[C@H]2C(=O)O[C@H](c3ccccc3)[C@H](c3ccccc3)N2[C@@H]1c1ccc(O)cc1`, the z-score was 2.92 (inactive). As to `COc1ccc(CCNC(=O)[C@@]2(Sc3ccc(C)cc3)CC(=O)N(Cc3cc(C(F)(F)F)cc(C(F)(F)F)c3)[C@@H]2c2ccc(CO)cc2I)cc1`, the z-score was 10.5 (active). In the case of `CN(C)CCCNC(=O)[C@@H]1c2ccccc2C(=O)N(Cc2ccc(OC(F)(F)F)cc2)[C@H]1c1ccc(CO)cc1`, the z-score was 2.04 (inactive). With `COCCCNC(=O)[C@@]1(Sc2ccc(C)cc2)CC(=O)N(C2Cc3ccccc3C2)[C@@H]1c1ccc(CO)cc1I`, the z-score was 4.51 (inactive). For the molecule `CCCCC(CC)C(O)C1C=CC2C(=O)N(c3ccccc3)C(=O)C2N1Nc1ccc([N+](=O)[O-])cc1` (stereo not given), the z-score was 3.19 (inactive).

For `CC(C)C(=C=CC[C@@H](O)c1ccccc1OCCO)C[C@@H](O)COCc1ccccc1`, the z-score was 6.77 (inactive). Regarding `C[C@H]1C2=C3C(CC[C@H]4C(OCc5ccc(F)cc5C(F)(F)F)OC[C@](C)([C@@H]34)N(C(=O)OC(C)(C)C)C2)C2COC(=O)OCC21` (stereo not given in full), the z-score was 2.68 (inactive). For `CCOC(=CC(=O)OC)CC(O)c1cccc(Cl)c1` (stereo not given), the z-score is 4.33 (inactive). On to `COc1cc(OC)c(C(O)C2C=CC3C(=O)N(c4ccccc4)C(=O)C3N2Nc2ccc(C#N)cc2)cc1Br` (stereo not given), for which the z-score is 25 (active). `CN(C)CCCNC(=O)[C@@H]1c2ccccc2C(=O)N(CC23CC4CC(CC(C4)C2)C3)[C@H]1c1ccc(CO)cc1`: the z-score is 1.1 (inactive). On the same count and under the same terms, under `COc1cc2c(cc1OC)CN(C(=O)[C@H]1[C@@H]3C(=O)O[C@@H](c4ccccc4)[C@@H](c4ccccc4)N3[C@@H](c3ccc(OCCO)cc3)[C@]13C(=O)Nc1ccc(C#CCCO)cc13)CC2` stands 2.66 (inactive).

As for `COCCOC(=O)N1C(=O)[C@@]2(c3cc(C#CC4=CCCCC4)ccc31)[C@H](c1ccccc1OCCO)N1[C@H](c3ccccc3)[C@H](c3ccccc3)OC(=O)[C@H]1[C@@H]2C(=O)N1CCc2cc(OC)c(OC)cc2C1`, the z-score was 2.7 (inactive).
